Results as given in PubChem BioAssay (NCI).
Values joined by “and” are separate entries in the source; they are usually repeats but may differ in a detail not shown here. Equal entries are not always repeated. About 79,000 compounds went through this panel and 15% of them were active in at least one assay; those are over-represented in the sample as a whole. Active and inactive are the calls of the source. No stated cut-off is given here; in the data, active means growth inhibition above about 70%; inactive means the rest.

How the values were obtained:
[1] = NCI Yeast Anticancer Drug Screen. Data for the mec2-1 strain (AID 157); details: S. cerevisiae mec2-1 strain, active compounds read high
How it was run: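 Growth inhibition is read against vehicle-treated controls after compound exposure of the mec2-1 yeast strain, which is defective in DNA damage repair or cell cycle control.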

[2] = NCI Yeast Anticancer Drug Screen. Data for the rad14 strain (AID 159);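 further: 0% = growth of vehicle-treated control cultures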; details: S. cerevisiae rad14 strain growth inhibition, active compounds read high
How it was run: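 Inhibition of growth is reported for a repair-deficient yeast mutant following compound treatment, calculated relative to cultures that received vehicle.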

[3] = NCI Yeast Anticancer Drug Screen. Data for the sgs1 mgt1 strain (AID 161);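 further: 0% = growth of cultures given vehicle only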; details: S. cerevisiae sgs1 mgt1 strain, active compounds read high
How it was run: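 Yeast cells carrying a defined DNA-repair defect were exposed to test compounds. Growth inhibition was measured relative to vehicle-treated controls.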

[4] = NCI Yeast Anticancer Drug Screen. Data for the CLN2oe strain (AID 163);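 further: 0% = growth of vehicle-only control cultures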; details: S. cerevisiae CLN2oe strain, active compounds read high
How it was run: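 Compound-treated yeast; growth vs vehicle ctrl = % inhibition. Genetically altered strain (cell-cycle control).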

[5] = NCI Yeast Anticancer Drug Screen. Data for the cln2 rad14 strain (AID 165);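 further: 0% = growth equal to vehicle treated cultures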; details: S. cerevisiae cln2 rad14 strain, active compounds read high
How it was run: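 Growth inhibition, relative to vehicle-treated controls, is the read-out. The test organism is a yeast strain with defined genetic alterations, cln2 rad14.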

[6] = NCI Yeast Anticancer Drug Screen. Data for the bub3 strain (AID 167); details: S. cerevisiae bub3 mutant strain, active compounds read high
How it was run: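 Mutant yeast screening strain plus compound; vehicle-treated cultures serve as the 0% inhibition reference.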

[7] = NCI Yeast Anticancer Drug Screen. Data for the wt2 strain (AID 169); details: S. cerevisiae wt2 strain growth inhibition, active compounds read high
How it was run: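 Compound exposure of yeast; growth compared with vehicle controls; inhibition reported.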

[8] = NCI Yeast Anticancer Drug Screen. Data for the mlh1 strain (AID 171);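 further: 0% = growth of vehicle-treated control cultures of the same strain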; details: S. cerevisiae mlh1 strain growth inhibition, active compounds read high
How it was run: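 Compounds are applied to a genetically altered yeast strain, and its growth is compared with that of vehicle-treated cultures to give percent inhibition.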

[9] = NCI Yeast Anticancer Drug Screen. Data for the sgs1 strain (AID 173);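 further: 0% = growth of vehicle-only control cultures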; details: S. cerevisiae sgs1 mutant, active compounds read high
How it was run: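 Compounds applied to genetically altered yeast; growth compared with vehicle-treated cultures to give % inhibition.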

[10] = NCI Yeast Anticancer Drug Screen. Data for the mlh1 rad18 strain (AID 175); details: S. cerevisiae mlh1 rad18 strain growth inhibition, active compounds read high
How it was run: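 Cells of a genetically altered yeast strain, deficient in DNA damage repair, were treated with compound. Their growth was then compared with that of vehicle-treated cultures to give inhibition.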

[11] = NCI Yeast Anticancer Drug Screen. Data for the rad18 strain (AID 177); details: S. cerevisiae rad18 mutant growth inhibition, active compounds read high
How it was run: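 Compounds are applied to a repair-deficient yeast strain, and growth is compared with that of vehicle-treated cultures to give percent inhibition.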

[12] = NCI Yeast Anticancer Drug Screen. Data for the rad52 strain (AID 147);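 further: 0% = growth of vehicle-treated control cultures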; details: S. cerevisiae rad52 mutant growth inhibition, active compounds read high
How it was run: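 DNA repair-defective yeast; compound exposure; growth scored against vehicle controls.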

[13] = NCI Yeast Anticancer Drug Screen. Data for the wt1 strain (AID 149);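 further: 0% = growth of vehicle-treated wt1 cultures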; details: S. cerevisiae wt1 strain (SPY 50644) growth inhibition, active compounds read high
How it was run: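 Each compound is tested on wt1 yeast and the loss of growth versus vehicle gives the inhibition value.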

[14] = NCI Yeast Anticancer Drug Screen. Data for the rad50EPP+ strain (AID 151);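 further: 0% = growth of vehicle-treated control cultures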; details: S. cerevisiae rad50 mutant strain, active compounds read high
How it was run: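 rad50EPP+ yeast treated with test compounds. Readout: growth vs vehicle control.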

[15] = NCI Yeast Anticancer Drug Screen. Data for the mgt1 strain (AID 153); details: S. cerevisiae mgt1 mutant growth inhibition, active compounds read high
How it was run: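 Growth inhibition relative to vehicle controls was scored for the mgt1 yeast strain after compound exposure.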

[16] = NCI Yeast Anticancer Drug Screen. Data for the rad50 strain (AID 155);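 further: 0% = growth of vehicle-only cultures of the same strain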; details: S. cerevisiae rad50 strain growth inhibition, active compounds read high
How it was run: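 Vehicle-treated cultures provide the reference for the growth inhibition reported for compound-exposed, repair-deficient yeast.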

[17] = at 5.0 µM (retest, dose inferred, filed as 0.5)
[18] = at 50.0 µM (retest, dose inferred, filed as 5.0)

Measured: growth inhibition

COC1=C(N)C(=O)c2nc(-c3nc(C(=O)O)c(C)c(-c4ccc(OC)c(OC)c4O)c3N)ccc2C1=O
active: [1]; [17] 97% and 99% | [1]; at 11.0 µM 99% | [1]; at 33.0 µM 99% | [1]; [18] 98% and 99% | [1]; at 50.0 µM 94% | [1]; at 100.0 µM 98% | [2]; at 1.2 µM 98% | [2]; at 3.7 µM 98% | [2]; at 11.0 µM 98% | [2]; at 33.0 µM 98% | [2]; at 100.0 µM 98% | [3]; [18] 98% and 96% | [3]; at 50.0 µM 94.2% and 93.8% | [4]; at 1.2 µM 89% | [4]; at 3.7 µM 93% | [4]; at 11.0 µM 96% | [4]; at 33.0 µM 97% | [4]; at 100.0 µM 96% | [5]; [18] 98% and 92% | [5]; at 50.0 µM 93% and 92.2% | [6]; at 1.2 µM 95% | [6]; at 3.7 µM 97% | [6]; at 11.0 µM 98% | [6]; at 33.0 µM 97% | [6]; [18] 98% and 93% | [6]; at 50.0 µM 94% and 92.8% | [6]; at 100.0 µM 98% | [7]; at 1.2 µM 91% | [7]; at 3.7 µM 97% | [7]; at 11.0 µM 97% | [7]; at 33.0 µM 98% | [7]; at 100.0 µM 97% | [8]; at 1.2 µM 95% | [8]; at 3.7 µM 98% | [8]; at 11.0 µM 98% | [8]; at 33.0 µM 98% | [8]; at 100.0 µM 97% | [9]; at 1.2 µM 95% | [9]; at 3.7 µM 97% | [9]; at 11.0 µM 98% | [9]; at 33.0 µM 98% | [9]; at 100.0 µM 97% | [10]; [17] 97% and 99% | [10]; [18] 97% and 98% | [10]; at 50.0 µM 93% and 92.5% | [11]; at 1.2 µM 96% | [11]; at 3.7 µM 98% | [11]; at 11.0 µM 98% | [11]; at 33.0 µM 97% | [11]; at 100.0 µM 97%
inactive: [3]; [17] 16% and 59% | [5]; [17] 13% and 49% | [6]; [17] 14% and 30%

Oc1ccc2c(c1)C(O)CCCC2 (stereo unspecified)
inactive: [12]; at 1.2 µM 5% | [12]; at 3.7 µM 9% | [12]; at 11.0 µM 25% | [12]; at 33.0 µM 38% | [13]; at 1.2 µM -3% | [13]; at 3.7 µM -7% | [13]; at 11.0 µM -4% | [13]; at 33.0 µM -1% | [13]; at 100.0 µM 18% | [14]; at 1.2 µM 10% | [14]; at 3.7 µM 25% | [14]; at 11.0 µM 40% | [14]; at 33.0 µM 53% | [15]; at 1.2 µM -2% | [15]; at 3.7 µM 1% | [15]; at 11.0 µM 4% | [15]; at 33.0 µM 17% | [16]; at 1.2 µM 4% | [16]; at 3.7 µM 16% | [16]; [17] 31% | [16]; at 11.0 µM 28% | [16]; at 33.0 µM 46% | [1]; at 1.2 µM -3% | [1]; at 3.7 µM -1% | [1]; [17] 6% | [1]; at 11.0 µM 2% | [1]; at 33.0 µM 7% | [1]; at 50.0 µM 58.6% | [1]; at 100.0 µM 46% | [2]; at 1.2 µM 5% | [2]; at 3.7 µM 13% | [2]; at 11.0 µM 23% | [2]; at 33.0 µM 43% | [3]; [17] 65% | [3]; at 50.0 µM 34.1% | [4]; at 1.2 µM -4% | [4]; at 3.7 µM -6% | [4]; at 11.0 µM -3% | [4]; at 33.0 µM 7% | [4]; at 100.0 µM 42% | [5]; [17] 0% | [5]; [18] 36% | [5]; at 50.0 µM 35.4% | [6]; at 1.2 µM -9% | [6]; at 3.7 µM -8% | [6]; [17] 30% | [6]; at 11.0 µM -9% | [6]; at 33.0 µM -2% | [6]; at 50.0 µM 66.2% | [6]; at 100.0 µM 35% | [7]; at 1.2 µM -5% | [7]; at 3.7 µM -4% | [7]; at 11.0 µM 25% | [7]; at 33.0 µM 4% | [7]; at 100.0 µM 69% | [8]; at 1.2 µM 2% | [8]; at 3.7 µM 10% | [8]; at 11.0 µM 15% | [8]; at 33.0 µM 29% | [9]; at 1.2 µM 5% | [9]; at 3.7 µM 19% | [9]; at 11.0 µM 24% | [9]; at 33.0 µM 43% | [11]; at 1.2 µM 2% | [11]; at 3.7 µM 10% | [11]; at 11.0 µM 20% | [11]; at 33.0 µM 36%
active: [12]; at 100.0 µM 86% | [14]; at 100.0 µM 71% | [15]; at 100.0 µM 71% | [16]; [18] 97% | [16]; at 50.0 µM 77.8% | [16]; at 100.0 µM 91% | [1]; [18] 82% | [2]; at 100.0 µM 95% | [3]; [18] 98% | [6]; [18] 96% | [8]; at 100.0 µM 90% | [9]; at 100.0 µM 93% | [10]; [17] 87% | [10]; [18] 99% | [10]; at 50.0 µM 86.8% | [11]; at 100.0 µM 90%
